This passage reports Potency results from PubChem BioAssay (NCATS).

Inconclusive results are not listed. Calls of active or inactive are those of the source. The call rests on the fitted dose curve; in most records, active means well fitted curve in the direction sought with a large enough effect; inconclusive means small, poorly fitted or top-dose-only effect, or another doubt; inactive means no such curve, though single readings can be large; an effect the other way counts as inactive or inconclusive.

The nature of assay [1]: qHTS of pediatric cancer cell lines to identify multiple opportunities for drug repurposing: Primary screen for DAOY cells (AID 1347090). Further: nearly all actives have a fitted effect of over 55% in size. Further: potency means the concentration at half of the fitted maximal effect. An outline of the steps:
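Viability measured as metabolically active cells via CellTiter-Glo luminescence following 48 hours of compound exposure, 11-point dilutions in confirmatory testing. 500-1,000 cells/well plated 5 hours before dosing; controls were DMSO and 2.3 µM bortezomib.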
Background: qHTS replaces the single test concentration by a dilution series.

Assay [2] can be described thus: qHTS of pediatric cancer cell lines to identify multiple opportunities for drug repurposing: Primary screen for A673 cells (AID 1347092). Further: nearly all actives have a fitted effect of over 45% in size. Further: potency means the concentration at half of the fitted maximal effect. The procedure, abridged: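 Luminescence from CellTiter-Glo, taken after 15 min at room temperature, served as the proxy for metabolically active cells following 48 h treatment. Both potency and efficacy were taken from curves fitted to the titration data.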

A short description of assay [3]: qHTS of pediatric cancer cell lines to identify multiple opportunities for drug repurposing: Primary screen for SK-N-MC cells (AID 1347093). Further: potency means the concentration at half of the fitted maximal effect. An outline of the steps:
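Metabolically active cells were quantified by ATP-dependent luminescence (CellTiter-Glo, 15 min at room temperature) following 48 h treatment. Cells had been plated at 500-1,000 per well and settled for 5 h beforehand.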

Assay [4] is described as follows: qHTS of pediatric cancer cell lines to identify multiple opportunities for drug repurposing: Primary screen for SK-N-SH cells (AID 1347098). Further: nearly all actives have a fitted effect of over 65% in size. Further: potency means the concentration at half of the fitted maximal effect. The procedure, abridged:
(§1)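 Cells (500-1,000/well) rested 5 h, then received compounds for 48 h; metabolically active cells were measured by CellTiter-Glo luminescence. Final concentrations spanned up to 46 µM (MIPE, 11-point) or 0.59 nM-46 µM (NPC, 8-point) in primary screens, 11-point in follow-ups.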

The nature of assay [5]: qHTS of pediatric cancer cell lines to identify multiple opportunities for drug repurposing: Primary screen for OHS-50 cells (AID 1347103). Further: nearly all actives have a fitted effect of over 40% in size. Further: potency means the concentration at half of the fitted maximal effect. The procedure, abridged:
as §1

A short description of assay [6]: qHTS of pediatric cancer cell lines to identify multiple opportunities for drug repurposing: Primary screen for control Hh wild type fibroblast cells (AID 1347106).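 Further: series mostly up to about 46 µM; a drop in luminescence marks cytotoxicity and a rise apparent proliferation; nearly all actives have a fitted effect of over 55% in size.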 An outline of the steps:
(§2)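 Viability after 48 h compound treatment at 37C, 500-1,000 cells/well, read as ATP luminescence with CellTiter-Glo. Primary screens used 11-point (MIPE, 0.78 nM-46 µM) or 8-point (NPC, 0.59 nM-46 µM) final concentrations; follow-up screens used 11-point dilutions.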

A short description of assay [7]: qHTS of pediatric cancer cell lines to identify multiple opportunities for drug repurposing: Confirmatory screen for NB1643 cells (AID 1347109). Further: nearly all actives have a fitted effect of over 45% in size. Further: potency means the concentration at half of the fitted maximal effect. An outline of the steps: as §2
Assay [8] is described as follows: qHTS of pediatric cancer cell lines to identify multiple opportunities for drug repurposing: Primary screen for RD cells (AID 1347104). Further: nearly all actives have a fitted effect of over 55% in size. Further: potency means the concentration at half of the fitted maximal effect. An outline of the steps:
(§3)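 Cells seeded at 500-1,000 cells/well in growth media, rested 5 hours at 37 degrees C, 5% CO2, then dosed; MIPE compounds at 11-point (from 0.78 nM) and NPC at 8-point (from 0.59 nM) final concentrations. Viability by CellTiter-Glo luminescence after 48 hours.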

Assay [9] in a line: qHTS of pediatric cancer cell lines to identify multiple opportunities for drug repurposing: Primary screen for MG 63 (6-TG R) cells (AID 1347105). Further: nearly all actives have a fitted effect of over 50% in size. An outline of the steps:
as §3

Assay [10] is described as follows: qHTS of pediatric cancer cell lines to identify multiple opportunities for drug repurposing: Primary screen for BT-37 cells (AID 1347094). Further: potency means the concentration at half of the fitted maximal effect. The procedure, abridged: as §3
A short description of assay [11]: qHTS of pediatric cancer cell lines to identify multiple opportunities for drug repurposing: Primary screen for U-2 OS cells (AID 1347096). Further: nearly all actives have a fitted effect of over 50% in size. The procedure, abridged: as §2
Assay [12] is described as follows: qHTS of pediatric cancer cell lines to identify multiple opportunities for drug repurposing: Primary screen for LAN-5 cells (AID 1347100). Further: potency means the concentration at half of the fitted maximal effect. The procedure, abridged:
as §2

Assay [13] is described as follows: qHTS of pediatric cancer cell lines to identify multiple opportunities for drug repurposing: Primary screen for BT-12 cells (AID 1347101). Further: nearly all actives have a fitted effect of over 25% in size. Further: potency means the concentration at half of the fitted maximal effect. The procedure, abridged:
as §1

Assay [14] is described as follows: qHTS of pediatric cancer cell lines to identify multiple opportunities for drug repurposing: Primary screen for Rh18 cells (AID 1347102). Further: nearly all actives have a fitted effect of over 65% in size. Further: potency means the concentration at half of the fitted maximal effect. The procedure, abridged: as §2
Assay [15] can be described thus: qHTS of pediatric cancer cell lines to identify multiple opportunities for drug repurposing: Primary screen for Rh30 cells (AID 1347107). Further: series mostly up to about 46 µM; nearly all actives have a fitted effect of over 75% in size. An outline of the steps: as §2
A short description of assay [16]: qHTS of pediatric cancer cell lines to identify multiple opportunities for drug repurposing: Primary screen for NB-EBc1 cells (AID 1347095). Further: potency means the concentration at half of the fitted maximal effect. An outline of the steps: as §3
Assay [17] is described as follows: qHTS of pediatric cancer cell lines to identify multiple opportunities for drug repurposing: Primary screen for Saos-2 cells (AID 1347097). Further: nearly all actives have a fitted effect of over 40% in size. Further: potency means the concentration at half of the fitted maximal effect. The procedure, abridged: as §3
Assay [18] is described as follows: qHTS of pediatric cancer cell lines to identify multiple opportunities for drug repurposing: Primary screen for Rh41 cells (AID 1347108). Further: nearly all actives have a fitted effect of over 70% in size. Further: potency means the concentration at half of the fitted maximal effect. An outline of the steps:
as §3

Assay [19] can be described thus: qHTS of pediatric cancer cell lines to identify multiple opportunities for drug repurposing: Primary screen for NB1643 cells (AID 1347099). Further: nearly all actives have a fitted effect of over 50% in size. Further: potency means the concentration at half of the fitted maximal effect. An outline of the steps: as §3

For the molecule `C=CC(=O)Nc1cccc(Sc2nc(Nc3ccc(N4CCN(C)CC4)cc3)ncc2Cl)c1`, the Potency in [1] was 2.35 µM (active); in [2], 1.48 µM (active); in assay [3], 2.64 µM (active); in assay [4] it was 27.1 µM (active); in assay [5], 27.3 µM (active); in [7] it was 8.27 µM (active). Besides, the Potency result in assay [6] is “inactive”.
Consider `C[C@@H]1CCO[C@H]2Cn3cc(C(=O)NCc4ccc(F)cc4F)c(=O)c(O)c3C(=O)N12`, for which the Potency result in [1], in assay [2], in assay [3], in assay [4], in assay [8] and in assay [9] was “inactive” in each case. Moreover, the Potency result in assay [6] was “inactive”.
Regarding `CC(C)CNc1ccnc(NCc2csc(-c3ccccc3)n2)n1`, the Potency in assay [1] is 18.7 µM (active); in assay [2] it was 11.8 µM (active); in [3] it was 10.5 µM (active); in assay [10], 24.3 µM (active); in assay [12] it was 14.8 µM (active); in assay [13] it was 6.85 µM (active). The results for the Potency in assay [14], in [5] and in assay [8] were 23.5 µM (active), 6.11 µM (active) and 29.6 µM (active), respectively. Besides, the Potency result in assay [11], in assay [6] and in [15] was “inactive” in each case.
Consider `O=C(CCCN1CCN(c2ccc(F)cc2)CC1)NC1c2ccccc2CSc2ccccc21` (centres undefined), for which the Potency is 14.8 µM (active) in assay [1], 11.8 µM (active) in [2], 20.9 µM (active) in assay [3] and 8.63 µM (active) in assay [5]. Further, in assay [6], the Potency result was “inactive”.
As for `CN(C)c1ccccc1CN1CCCN(Cc2ccccc2N(C)C)C1c1ccncc1`, the Potency entry in assay [1], in assay [9], in assay [6] and in [15] was “inactive” throughout. The Potency in assay [2] is 18.7 µM (active); in assay [3], 26.4 µM (active); in assay [16] it was 20.9 µM (active); in assay [5], 27.3 µM (active); in assay [8] it was 26.4 µM (active).
Regarding `N#Cc1ccc(Oc2ccc3c(c2)COB3O)cc1`, the Potency result in [1], in [2], in assay [11], in [17], in assay [14] and in assay [8] was “inactive” throughout. For the same molecule, the Potency result in assay [9], in assay [6], in [15] and in assay [18] was “inactive” throughout. The Potency in assay [3] was 14.8 µM (active).
As for `CN1CCN(c2cccc(Nc3nc4c(-c5ccc(S(C)(=O)=O)cc5)cccn4n3)c2)CC1`, the Potency entry in assay [1], in assay [16], in assay [11] and in assay [6] was “inactive” in each case. Also, the Potency was 9.35 µM (active) in assay [2]; 1.48 µM (active) in assay [3]; 18.7 µM (active) in assay [17]; 13.2 µM (active) in assay [12]; 7.69 µM (active) in [5]; 18.7 µM (active) in assay [18].
Turning to `Cc1cnc(CNC(=O)c2c(=O)c3ccc(N4CCCN(C)CC4)nc3n3c2sc2ccccc23)cn1`, the Potency entry in [1], in assay [2], in assay [11], in [17], in assay [14] and in assay [5] was “inactive” throughout. Moreover, the Potency entry in assay [8], in assay [6] and in [18] was “inactive” each time. In addition, the Potency in assay [16] is 6.45 µM (active).
Consider `N#CC(c1ccnc(NCCc2cccnc2)n1)c1nc2ccccc2s1` (centres undefined), for which the Potency is 29.6 µM (active) in assay [1]; 4.69 µM (active) in assay [2]; 24.3 µM (active) in assay [10]; 18.7 µM (active) in assay [17]; 16.6 µM (active) in [12]; 21.7 µM (active) in [13]. For the same molecule, the Potency in assay [5] was 19.3 µM (active); in assay [8], 23.5 µM (active); in assay [18] it was 23.5 µM (active).
`CC(C)(F)C[C@H](N[C@@H](c1ccc(-c2ccc(S(C)(=O)=O)cc2)cc1)C(F)(F)F)C(=O)NC1(C#N)CC1`: the Potency result in [1], in [2], in assay [3], in assay [11], in assay [17] and in assay [4] was “inactive” each time. Moreover, the Potency result in assay [19], in [13], in assay [9], in [6] and in assay [15] was “inactive” throughout.
For `O=C1C(c2c(O)[nH]c3ccccc23)=Nc2ccccc21`, the Potency was 0.59 µM (active) in [1], 0.59 µM (active) in assay [2] and 0.118 µM (active) in assay [3]. Moreover, the Potency entry in [11], in assay [19], in assay [12], in assay [14] and in assay [5] was “inactive” throughout.
In the case of `Cc1nc(C(=O)NCC(=O)O)c(O)c2ccc(Oc3ccccc3)cc12`, the Potency result in assay [1], in assay [2], in assay [10], in assay [11], in assay [4] and in assay [19] was “inactive” in each case. In addition, the Potency result in assay [12], in assay [13], in assay [14], in [8], in assay [9] and in assay [15] was “inactive” each time.
`CN1CCN(c2ncc(-c3cc(Cl)cc(Cl)c3Cl)c(N)n2)CC1`: the Potency entry in assay [1], in [11], in assay [14], in assay [9], in [15] and in [18] was “inactive” throughout. In addition, the Potency is 2.35 µM (active) in assay [2]; 10.5 µM (active) in [3]; 3.06 µM (active) in [10]; 21.5 µM (active) in [4]; 16.6 µM (active) in assay [19]; 4.32 µM (active) in [13]. The Potency in assay [5] is 3.85 µM (active).
As to `COc1nccc(-c2c(-c3ccc(F)cc3)ncn2C2CCC(O)CC2)n1` (centres undefined), the Potency entry in [1], in assay [2], in [3], in [16], in assay [11] and in assay [4] was “inactive” each time. For the same molecule, the Potency result in [19], in assay [12], in assay [13], in [14], in assay [5] and in assay [8] was “inactive” each time. The Potency entry in assay [9], in assay [6] and in [18] was “inactive” each time.
For the molecule `Cc1cc2nc3c(=O)[nH]c(=O)nc-3n(CC(O)C(O)C(O)CO)c2cc1C` (centres undefined), the Potency result in assay [1], in assay [10], in assay [16], in assay [11], in assay [17] and in assay [12] was “inactive” in each case. The Potency result in [13], in assay [14], in [5], in [8], in assay [9] and in assay [6] was “inactive” each time. Moreover, the Potency result in [15] and in assay [18] was “inactive” in each case. In addition, the Potency is 29.6 µM (active) in assay [3] and 23.5 µM (active) in assay [19].
For the molecule `CCC(=O)OCC(=O)[C@@]1(OC(=O)CC)[C@@H](C)C[C@@H]2[C@H]3CCC4=CC(=O)C=C[C@]4(C)[C@@]3(F)[C@@H](O)C[C@@]21C`, the Potency was 1.18 µM (active) in assay [1]; 1.87 µM (active) in assay [2]; 0.0372 µM (active) in [3]; 0.187 µM (active) in [17]; 2.35 µM (active) in assay [19]; 6.11 µM (active) in assay [13]. Moreover, the Potency in assay [5] was 10.9 µM (active); in assay [8] it was 6.62 µM (active). Moreover, the Potency result in [16], in assay [11], in [14], in assay [6], in [15] and in assay [7] was “inactive” each time.
